Consider 40 compounds from PubChem BioAssay (NCATS).

SMILES strings stand for the structures. Results filed as inconclusive are left out. Unmarked numbers belong to inactive results. Activity calls are given as the source filed them. The call rests on the fitted dose curve; in most records, active means well fitted cell-killing curve with a large enough effect; inconclusive means small, poorly fitted or top-dose-only effect, or effect the other way; inactive means no such curve, though single readings can be large or run the other way.
Potency means the concentration at half of the fitted maximal effect.

The nature of this experiment: Quantitative High-Throughput drug screen in 47 multiple myeloma cell lines against the NCATS MIPE library collection: KHM11_PLB cell viability assay (AID 1918962). Further: nearly all actives have a fitted effect of over 35% in size. As to conditions: KHM11 myeloma cell viability, CellTiter-Glo ATP luminescence, 48 h; series mostly up to 45.8 µM; viability, % of DMSO control: at the top concentration. The source says: PI: Beverly A. Mock Ph.D.
Laboratory of Cancer Biology and Genetics,
Center for Cancer Research, National Cancer Institute,
National Institute of Health, Bethesda, Maryland
Drug resistance and disease progression are common in multiple myeloma (MM) patients, underscoring the need for new therapeutic combinations. […] We hypothesized that effective combinations would reduce MYC expression and enhance p16 activity. […] These preclinical data identify potentially useful drug combinations for evaluation in drug-resistant MM and reveal potential mechanisms of combined drug sensitivity.
Described herein is the primary MIPE qHTS used to cherrypick compounds. Validated compounds were then further tested for potential synergistic activiy.
[1] Peat TJ, Gaikwad SM, Dubois W, Gyabaah-Kessie N, Zhang S, Gorjifard S, Phyo Z, Andres M, Hughitt VK, Simpson RM, Miller MA, Girvin AT, Taylor A, Williams D, D'Antonio N, Zhang Y, Rajagopalan A, Flietner E, Wilson K, Zhang X, Shinn P, Klumpp-Thomas C, McKnight C, Itkin Z, Chen L, Kazandijian D, Zhang J, Michalowski AM, Simmons JK, Keats J, Thomas CJ, Mock BA. Drug combinations identified by high-throughput screening promote cell cycle transition and upregulate Smad pathways in myeloma. Cancer Lett. 2023 Aug 1;568:216284. doi: 10.1016/j.canlet.2023.216284. Epub 2023 Jun 24. PMID: 37356470; PMCID: PMC10408729.
SEQUENCE No. (e.g., 1, 2, 3, etc.); […] (e.g., Cells, Incubation, Reagent, etc.); VALUE and DESCRIPTION.
1; Cells; 5 uL; white, solid bottom 1536-well Greiner assay plate.
2; Compounds; 23 nL; Kalypsis pin tool (Wako USA) equipped with a 1536-well pin head to transfer to the assay plates.
3; Incubation; 48 hours; 37C incubation.
4; Reagent;5uL; CellTiter Glo (Promega).
5; Detector; 425V; Luminescence; Viewlux PerkinElmer.
NOTES (numbers refer to Sequence numbers above)
1. The cell-based screening methods employed in this study were like those previously published. Briefly, the corresponding myeloma cell lines were screened in 1,536-well plates with 500 cells, 5-uL per well for inhibition of cell viability (assessed by measuring ATP levels with CellTiterGlo).
2. NCATS MIPE 4.0 library of approved and investigational drugs were added using the Kalypsis pin tool. Wells treated with DMSO only for 100% viability and media only wells for 0% viability were used as controls.
3. The assay plates were covered and incubated for 48 hours in a 37C, 5% CO2 incubator with controlled humidity.
4. After 48 hours, CellTilter-GloTM luminescent substrate mix (Promega) reagent was added to the assay plate and plates we incubated for 5 min at room temperature.
5. Signal was measured as median relative luminescence units on a ViewLux (PerkinElmer) multiplate reader.
[1] Heske CM, Davis MI, Baumgart JT, Wilson K, Gormally MV, Chen L, Zhang X, Ceribelli M, Duveau DY, Guha R, Ferrer M, Arnaldez FI, Ji J, Tran HL, Zhang Y, Mendoza A, Helman LJ, Thomas CJ. Matrix Screen Identifies Synergistic Combination of PARP Inhibitors and Nicotinamide Phosphoribosyltransferase (NAMPT) Inhibitors in Ewing Sarcoma. Clin Cancer Res. 2017 Dec 1;23(23):7301-7311. doi: 10.1158/1078-0432.CCR-17-1121. Epub 2017 Sep 12. PMID: 28899971; PMCID: PMC6636827.
In general terms: Cellular ATP, detected with luciferase, serves as a proxy for viable cell number.
With `C[C@H](NC(=O)[C@@H](O)c1cc(F)cc(F)c1)C(=O)N[C@@H]1C(=O)N(C)c2ccccc2-c2ccccc21`, the “viability, % of DMSO control” value is 99.7%.

Consider `Nc1ccc(C(=O)Nc2cccc(-c3nc(N4CCOCC4)c4oc5ncccc5c4n3)c2)cn1`, for which the Potency is 7.43 µM (active). For `Cn1cc(CNCC2CCN(c3ncc(C(=O)NO)cn3)CC2)c2ccccc21`, the Potency was 0.0662 µM (active).

Turning to `CCN(CC)Cc1ccc2cc(COC(=O)Nc3ccc(C(=O)NO)cc3)ccc2c1`, the Potency is 1.32 µM (active). On to `OCC(O)C(O)C(O)CO` (stereo not given), for which the “viability, % of DMSO control” value is 98.7%. For the compound `Cc1cnc(NC(=O)Nc2cc(Br)c(C)cc2OC[C@@H]2CNCCO2)cn1`, the Potency is 20.9 µM (active). In the case of `COc1cc(C[C@@H](CO)[C@H](CO)Cc2ccc(O)c(OC)c2)ccc1O`, the Potency is 1.18 µM (active). Consider `COc1ccc(C[C@@H](C)[C@@H](C)Cc2ccc(OC)c(OC)c2)cc1OC`, for which the Potency was 0.148 µM (active). Turning to `CCc1ccc(C(=O)Nc2cc(CN3CCN(C)CC3)cc(C(F)(F)F)c2)cc1C#Cc1cnc2ccnn2c1`, the Potency was 9.35 µM (active). As to `COc1cc(C=CC(=O)CC(=O)C=Cc2ccc(O)c(OC)c2)ccc1O`, the Potency is 6.05 µM (active). As to `COc1ccc(C=Cc2cc(OC)c(OC)c(OC)c2)cc1NC(=O)[C@H](N)CO`, the “viability, % of DMSO control” value is 67.4%. On to `C=CCNC1=C2C[C@@H](C)C[C@H](OC)[C@@H](O)[C@@H](C)C=C(C)[C@H](OC(N)=O)[C@@H](OC)C=CC=C(C)C(=O)NC(=CC1=O)C2=O`, for which the Potency was 0.59 µM (active). `C[C@@]12C[C@@]3(O)O[C@@H](O1)[C@]1(COC(=O)c4ccccc4)[C@@H]3C[C@@]12O[C@@H]1O[C@H](CO)[C@@H](O)[C@H](O)[C@@H]1O`: the “viability, % of DMSO control” value was 106%. As to `CN1C(C(=O)Nc2ccccn2)=C(O)c2sc(Cl)cc2S1(=O)=O`, the Potency is 3.32 µM (active). On to `COC(=O)C=CC(=O)OC`, for which the Potency is 18.7 µM (active). On to `COc1cc(C(=O)NC2CCN(C)CC2)ccc1Nc1ncc2c(n1)N(C1CCCC1)CCC(=O)N2C(C)C`, for which the Potency is 14.8 µM (active). Still for that read-out and setting: the figure for `C[C@H](NC(=O)C(C#N)=Cc1cccc(Br)n1)c1ccccc1` is 2.09 µM (active). Turning to `CC(C(C)N1CC(=O)NC(=O)C1)N1CC(=O)NC(=O)C1` (stereo not given), the “viability, % of DMSO control” value is 130%. For the compound `CN(C)c1ccc(C(=O)NCCCCCCC(=O)NO)cc1`, the Potency was 1.66 µM (active). Same read-out and setting: in the case of `C[C@H]1[C@@H](OC(=O)CCC(=O)O)O[C@@H]2O[C@@]3(C)CC[C@@H]4[C@H](C)CC[C@@H]1[C@@]24OO3` it was 3.32 µM (active).

As to `C[C@@H](Cc1cc2c(c(C(N)=O)c1)N(CCCO)CC2)NCCOc1ccccc1OCC(F)(F)F`, the “viability, % of DMSO control” value is 91.3%. Turning to `C[C@@H](Oc1ccc2[nH]nc(C=Cc3cnn(CCO)c3)c2c1)c1c(Cl)cncc1Cl`, the Potency was 1.87 µM (active). As to `CC(C)OC(=O)[C@H](C)N[P@](=O)(OC[C@H]1O[C@@H](n2ccc(=O)[nH]c2=O)[C@](C)(F)[C@H]1O)Oc1ccccc1`, the “viability, % of DMSO control” value is 129%. `CC(=O)O[C@@]12CO[C@H]1C[C@H](O)[C@@]1(C)C(=O)[C@H](O)C3=C(C)[C@@H](OC(=O)C(O)[C@@H](NC(=O)OC(C)(C)C)c4ccccc4)C[C@@](O)([C@@H](OC(=O)c4ccccc4)[C@@H]21)C3(C)C` (stereo not given in full): the “viability, % of DMSO control” value is 91.9%. In the case of `c1cc(CN2CCCNCCNCCCNCC2)ccc1CN1CCCNCCNCCCNCC1`, the “viability, % of DMSO control” value is 145%. For the compound `Cc1cnn(C)c1C(=O)Nc1cc(Nc2ccc3c(C=Cc4ccccn4)n[nH]c3c2)ccc1F`, the Potency was 18.7 µM (active).

Regarding `NC(=O)c1cccc(-c2cccc(OC(=O)NC3CCCCC3)c2)c1`, the “viability, % of DMSO control” value is 107%.

Consider `Cc1cc(Nc2ncc3c(n2)N(C)C(=O)N(c2cc(NC(=O)c4cccc(C(F)(F)F)c4)ccc2C)C3)n(C)n1`, for which the Potency was 0.372 µM (active). On to `COc1ccc(Nc2cc(-c3cnc(N)nc3)nc(N3CCOCC3)n2)cn1`, for which the Potency is 4.18 µM (active). For `C[C@]12C=CC(=O)N[C@@H]1CC[C@H]1[C@H]3CC[C@@H](C(=O)Nc4cc(C(F)(F)F)ccc4C(F)(F)F)[C@@]3(C)CC[C@@H]12`, the “viability, % of DMSO control” value is 125%. The same measure, in the same setting: in the case of `NC1=N[C@H]2[C@H](CS[C@H]2CCCCC(=O)O)N1` it was 111% [at 23.2 µM]. Turning to `Oc1ccc(-c2ccc(-c3cc(Nc4cccc(CNC5CC5)c4)n[nH]3)cc2)c(O)c1`, the Potency was 0.743 µM (active). As to `C#C[C@]1(O)CC[C@@H]2[C@@H]3CCC4=CC(=O)CC[C@@H]4[C@H]3CC[C@@]21CC`, the “viability, % of DMSO control” value was 75.4%. As to `C=CC(=O)Nc1ccc2ncnc(Nc3ccc(OCc4cccc(F)c4)c(Cl)c3)c2c1`, the Potency was 6.62 µM (active). As to `CC(C=CC1=C(C)CCCC1(C)C)=CC=CC(C)=CC(=O)Nc1ccc(O)cc1`, the Potency was 17.1 µM (active). On to `CC(C)(C)c1nc2c3cc[nH]c(=O)c3c3cc(F)ccc3c2[nH]1`, for which the Potency is 1.48 µM (active). Turning to `O=C1NC(=O)C(=Cc2ccc3nccc(-c4ccncc4)c3c2)S1`, the Potency is 0.0469 µM (active). `C=C(C)[C@@H]1CC[C@]2(C(=O)O)CC[C@]3(C)[C@H](CC[C@@H]4[C@@]5(C)CC[C@H](O)C(C)(C)[C@@H]5CC[C@]43C)[C@@H]12`: the Potency was 3.72 µM (active). For the compound `COc1ccc([C@@H]2CNC(=O)C2)cc1OC1CCCC1`, the Potency was 10.5 µM (active). For `CC1=C(C(=O)Nc2cc3cn[nH]c3cc2F)C(c2ccc(Cl)cc2F)N=C(c2ccnc(Cl)c2)N1` (stereo not given), the “viability, % of DMSO control” value is 107%.
